# In PubChem BioAssay (Tox21):
# Where “and” joins values, the source holds several entries; their conditions need not be identical. Equal entries are not always repeated. Results filed as inconclusive are left out. A call without a number means that no potency is given here. A structure can be active in one record and inactive in another. Calls of active or inactive are those of the source. Unless noted, the call rests on the fitted dose curve; in most records, active means well fitted curve in the direction sought with a large enough effect in the repeat runs; inconclusive means weak or mixed curves; inactive means no such curve, though single readings can be large; an effect the other way counts as inactive or inconclusive.
# Assays:
# [1] = target: Peroxisome proliferator-activated receptor delta (Homo sapiens) (UniProt Q03181); test: qHTS assay to identify small molecule agonists of the peroxisome proliferator-activated receptor delta (PPARd) signaling pathway (AID 743212; calls by dose curve)
# In short: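 GeneBLAzer UAS-bla HEK293H cells carrying a PPARδ construct were exposed to compounds at 37 °C. Beta-lactamase activity was read by FRET fluorescence after 2 h at room temperature with LiveBLAzer B/G substrate.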
# [2] = qHTS assay to identify small molecule antagonists of the peroxisome proliferator-activated receptor delta (PPARd) signaling pathway - cell viability counter screen (AID 743213); further: nearly all actives have a fitted effect of over 50% in size
# In short: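 Viability counter-screen, qHTS format: PPARd-bla HEK293H, L165041 300 nM final, 17 h compound exposure at 37 C, CellTiter-Glo luminescence after 30 min RT.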
# [3] = qHTS assay to identify small molecule agonists of the farnesoid-X-receptor (FXR) signaling pathway - cell viability counter screen (AID 743218); further: nearly all actives have a fitted effect of over 45% in size; further: potency means the concentration at half of the fitted maximal effect
# In short: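 After 16 h at 37 C with test compounds, FXR-bla HEK 293T cells were given LiveBLAzer B/G substrate for 2 h at RT and then CellTiter-Glo; luminescence was taken after 30 min.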
# [4] = qHTS assay to identify small molecule antagonists of the farnesoid-X-receptor (FXR) signaling pathway - cell viability counter screen (AID 743221; active means well fitted cell-killing curve with a large enough effect in the repeat runs, not every such curve was filed as active; further: nearly all actives have a fitted effect of over 50% in size)
# In short: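 Cytotoxicity is taken from ATP luminescence (CellTiter-Glo, 30 min, room temperature) in FXR-bla HEK 293T cells previously incubated 16 h at 37 C with compound and chenodeoxycholic acid at 50 uM final.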
# [5] = qHTS assay to identify small molecule antagonists of the vitamin D receptor (VDR) signaling pathway - cell viability counter screen (AID 743225); further: nearly all actives have a fitted effect of over 50% in size
# In short: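 Same-well multiplex: following 16 h treatment of HEK 293T cells carrying a UAS-driven beta-lactamase reporter with compound and agonist (3 nM final), and a 2 h FRET substrate step, CellTiter-Glo was added and luminescence read after 30 min.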
# [6] = qHTS assay to identify small molecule agonists of the NFkB signaling pathway - cell viability counter screen (AID 1159515; calls by dose curve; further: series mostly up to about 61 µM; nearly all actives have a fitted effect of over 55% in size)
# In short: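 5 hr compound treatment of NFkB-bla ME-180 cells (2,000/well, seeded overnight beforehand), followed by reporter substrate for 1.5 hr. CellTiter-Glo added afterward; luminescence after 30 min RT.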
# [7] = qHTS assay to identify small molecule agonists of the endoplasmic reticulum stress response signaling pathway - cell viability counter screen (AID 1159517; calls by dose curve;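 further: HeLa cells carrying an ER stress response element beta-lactamase reporter; series mostly up to about 61 µM; nearly all actives have a fitted effect of over 50% in size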)
# In short: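 ESRE-bla HeLa cells, 1,500 per well, seeded overnight then treated with compounds for 5 hr at 37 C. After the beta-lactamase read, viability in the same wells is measured by CellTiter-Glo luminescence after 30 min at room temperature.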
# [8] = qHTS assay to identify small molecule antagonists of the retinoid-related orphan receptor gamma (ROR-gamma) signaling pathway - cell viability counter screen (AID 1159520); further: nearly all actives have a fitted effect of over 50% in size
# In short: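 Tet-on ROR gamma CHO cells were given compounds for 2 hr, then doxycycline hyclate at 1 uM final, and incubated 16 hr at 37 C. Viability was measured as ATP content by CellTiter-Glo luminescence.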
# [9] = target: Nuclear receptor ROR-gamma (Homo sapiens) (UniProt P51449); test: qHTS assay to identify small molecule antagonists of the retinoid-related orphan receptor gamma (ROR-gamma) signaling pathway (AID 1159521; further: nearly all actives have a fitted effect of over 50% in size; further: potency means the concentration at half of the fitted maximal effect)
# In short: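 Inducible-expression reporter assay: doxycycline (1 uM final) switched on RORγ in CHO cells bearing a ROR response element-luciferase construct, with test compounds present from 2 h beforehand. Decreased luminescence after 16 h defined antagonist activity.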
# [10] = qHTS assay to identify small molecule agonists of the AP-1 signaling pathway - cell viability counter screen (AID 1159525; calls by dose curve; further: nearly all actives have a fitted effect of over 55% in size)
# In short: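 AP-1-bla ME-180 cells in Opti-MEM with 0.5% dialyzed FBS, compound exposure 5 h at 37 C in 15-point titration. Viability read in the same wells as ATP content by CellTiter-Glo luminescence, normalised to tetra-n-octylammonium bromide and DMSO controls.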
# [11] = qHTS assay to identify small molecule agonists of the AP-1 signaling pathway (AID 1159526; calls by dose curve)
# [12] = qHTS assay to identify small molecule agonists of the RXR signaling pathway - cell viability counter screen (AID 1159529); further: nearly all actives have a fitted effect of over 50% in size; further: potency means the concentration at half of the fitted maximal effect
# In short: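 Counter screen: CellTiter-Glo luminescence. Cells: RXR-alpha-UAS-bla HEK 293T. Medium: 2% charcoal-stripped FBS. Treatment: 16 h, 37 C. Reagent incubation: 30 min, RT.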
# [13] = qHTS assay to identify small molecule antagonists of the retinoid acid receptor (RAR) signaling pathway - cell viability counter screen (AID 1159551); further: nearly all actives have a fitted effect of over 35% in size
# In short: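 Seed C3RL4 cells; next day add compound, then retinol to 1 uM final; incubate 6 h at 37 C; add CellTiter-Glo; read luminescence after 30 min at RT.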
# [14] = target: Vitamin D3 receptor (Homo sapiens) (UniProt P11473); test: qHTS assay to identify small molecule agonists of the vitamin D receptor (VDR) signaling pathway (AID 743222; calls by dose curve)
# In short: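 VDR-bla cells were seeded, left 4 h, treated with compounds in DMSO for 16 h, incubated 2 h at RT with B/G FRET substrate, and read for fluorescence.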
# [15] = target: Vitamin D3 receptor (Homo sapiens) (UniProt P11473); test: qHTS assay to identify small molecule antagonists of the vitamin D receptor (VDR) signaling pathway (AID 743223; active means well fitted inhibition curve with a large enough effect in the signal ratio in the repeat runs, not every such curve was filed as active; the % refers to the signal ratio)
# In short: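 Quantitative HTS in VDR-bla reporter cells stimulated with 1alpha,25-dihydroxyvitamin D3, 3 nM final. Compound exposure 16 h, 37C, 5% CO2. Read-out: beta-lactamase FRET substrate fluorescence, 2 h RT.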
# [16] = target: Retinoic acid receptor RXR-alpha (Homo sapiens) (UniProt P19793); test: qHTS assay to identify small molecule agonists of the RXR signaling pathway (AID 1159527; calls by dose curve; further: nearly all actives have a fitted effect of over 35% in size; further: potency means the concentration at half of the fitted maximal effect)
# In short: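 Compounds in DMSO were added to RXR-alpha-UAS-bla HEK 293T cells kept in 2% charcoal-stripped serum, and incubated 16 hr at 37 C with 5% CO2. Reporter signal came from a 2 hr B/G FRET substrate step.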
# [17] = qHTS assay to identify small molecule agonists of the vitamin D receptor (VDR) signaling pathway - cell viability counter screen (AID 743224)
# In short: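 Here cell health was gauged by luminescent ATP detection (CellTiter-Glo, 30 min RT) in VDR-bla cells that had been incubated with test compounds for 16 h at 37C and 5% CO2.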
# [18] = target: Bile acid receptor (Homo sapiens) (UniProt Q96RI1); test: qHTS assay to identify small molecule antagonists of the farnesoid-X-receptor (FXR) signaling pathway (AID 743217; active means well fitted inhibition curve with a large enough effect in the signal ratio in the repeat runs, not every such curve was filed as active; the % refers to the signal ratio)
# In short: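 In this cell-based antagonist screen, inhibition of CDCA-driven (50 uM final) UAS-beta-lactamase expression in HEK 293T cells was measured by FRET fluorescence following 16 h compound exposure at 37 °C.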
# [19] = target: Bile acid receptor (Homo sapiens) (UniProt Q96RI1); test: qHTS assay to identify small molecule agonists of the farnesoid-X-receptor (FXR) signaling pathway (AID 743220; active means well fitted activation curve with a large enough effect in the signal ratio in the repeat runs, not every such curve was filed as active; the % refers to the signal ratio)
# In short: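 Beta-lactamase reporter under UAS control in GeneBLAzer FXR HEK 293T cells (5000/well) measured with LiveBLAzer FRET substrate after 2 h at room temperature. Compound exposure lasted 16 h at 37C.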
# Vitamin D3 receptor (Homo sapiens), sequence (P11473 whole entry, looked up): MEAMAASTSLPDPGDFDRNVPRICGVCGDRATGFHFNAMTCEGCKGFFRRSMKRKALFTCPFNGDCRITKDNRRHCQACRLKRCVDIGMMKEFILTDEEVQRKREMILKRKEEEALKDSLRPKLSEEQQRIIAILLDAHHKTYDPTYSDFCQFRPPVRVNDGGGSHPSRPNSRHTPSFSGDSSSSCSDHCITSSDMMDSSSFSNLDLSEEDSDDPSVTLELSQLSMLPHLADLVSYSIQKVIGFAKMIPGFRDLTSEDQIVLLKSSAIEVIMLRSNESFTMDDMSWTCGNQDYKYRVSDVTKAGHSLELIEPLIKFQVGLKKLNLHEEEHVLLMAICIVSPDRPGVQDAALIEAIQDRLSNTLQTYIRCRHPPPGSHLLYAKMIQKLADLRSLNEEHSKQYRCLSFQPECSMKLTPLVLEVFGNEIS
# Bile acid receptor (Homo sapiens), sequence (Q96RI1 whole entry, looked up): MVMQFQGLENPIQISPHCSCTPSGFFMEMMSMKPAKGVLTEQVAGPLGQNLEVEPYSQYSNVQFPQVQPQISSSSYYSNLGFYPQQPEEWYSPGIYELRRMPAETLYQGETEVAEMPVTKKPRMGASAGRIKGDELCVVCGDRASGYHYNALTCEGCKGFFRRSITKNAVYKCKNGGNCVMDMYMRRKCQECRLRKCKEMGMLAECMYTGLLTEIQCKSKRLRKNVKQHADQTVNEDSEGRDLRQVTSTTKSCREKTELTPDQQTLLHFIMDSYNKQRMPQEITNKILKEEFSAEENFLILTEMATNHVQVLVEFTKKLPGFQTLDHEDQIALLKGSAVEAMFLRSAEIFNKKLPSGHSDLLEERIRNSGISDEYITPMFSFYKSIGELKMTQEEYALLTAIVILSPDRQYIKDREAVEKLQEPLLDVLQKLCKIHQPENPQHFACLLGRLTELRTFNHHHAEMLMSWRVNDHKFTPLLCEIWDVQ
# Peroxisome proliferator-activated receptor delta (Homo sapiens), sequence (Q03181 whole entry, looked up): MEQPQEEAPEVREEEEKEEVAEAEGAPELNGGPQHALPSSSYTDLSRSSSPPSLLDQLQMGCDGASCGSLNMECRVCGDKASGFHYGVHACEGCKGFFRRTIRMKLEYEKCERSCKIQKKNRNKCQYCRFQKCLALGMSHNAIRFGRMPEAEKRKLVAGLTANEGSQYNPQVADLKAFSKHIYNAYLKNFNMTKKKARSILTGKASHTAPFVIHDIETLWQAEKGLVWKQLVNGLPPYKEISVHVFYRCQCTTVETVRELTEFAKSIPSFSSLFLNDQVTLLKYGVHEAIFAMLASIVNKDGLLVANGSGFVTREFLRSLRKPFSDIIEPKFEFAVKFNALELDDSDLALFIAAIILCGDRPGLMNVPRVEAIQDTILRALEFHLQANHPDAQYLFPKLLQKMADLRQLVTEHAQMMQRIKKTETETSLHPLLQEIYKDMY
# Retinoic acid receptor RXR-alpha (Homo sapiens), sequence (P19793 whole entry, looked up): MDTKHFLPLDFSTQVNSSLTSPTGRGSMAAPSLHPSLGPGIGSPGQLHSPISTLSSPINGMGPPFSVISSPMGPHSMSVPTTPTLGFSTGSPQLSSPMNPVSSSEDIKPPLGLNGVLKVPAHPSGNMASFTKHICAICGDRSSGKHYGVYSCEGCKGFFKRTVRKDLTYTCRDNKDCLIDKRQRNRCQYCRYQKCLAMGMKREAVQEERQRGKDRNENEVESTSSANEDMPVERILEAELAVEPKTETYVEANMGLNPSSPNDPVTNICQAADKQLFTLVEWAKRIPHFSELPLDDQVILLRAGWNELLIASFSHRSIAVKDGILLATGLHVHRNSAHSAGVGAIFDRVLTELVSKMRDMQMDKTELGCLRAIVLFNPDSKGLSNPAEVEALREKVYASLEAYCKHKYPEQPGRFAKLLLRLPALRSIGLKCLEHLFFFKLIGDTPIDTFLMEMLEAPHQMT
Structure (SMILES),outcome [1],Potency [2],Potency [3],Potency [4],Potency [5],Potency [6],Potency [7],Potency [8],Potency [9],Potency [10],Potency [11],Potency [12],Potency [13],outcome [14],Potency [15],Potency [16],Potency [17],Potency [18],outcome [19]
CCCn1cc[n+](C)c1,inactive,inactive,inactive,inactive,inactive,inactive,inactive,inactive,inactive,inactive,inactive,inactive,inactive,,,,,,
CCCCCCCCCCn1cc[n+](C)c1,,,55.5 µM (active) and inactive,inactive,,inactive,,inactive,7.73 µM (active) [middle of 5 runs],,inactive,inactive,inactive,,,,,,
CCn1cc[n+](C)c1C,,,inactive,inactive,inactive,inactive,inactive,,inactive,inactive,inactive,inactive,inactive,inactive,inactive,,,,
CCCCCCCCCCCC(=O)O,,,inactive,inactive,inactive,inactive,inactive,,,,inactive,inactive,inactive,,,55.1 µM (active) and 63 µM (active),,,
O=C(O)C(Cl)Cl,inactive,,inactive,inactive,inactive,inactive,inactive,,inactive,,inactive,inactive,inactive,,,,inactive,,
O=S(=O)(O)O,,inactive,inactive,inactive,inactive,inactive,inactive,,,,inactive,inactive,inactive,,,,inactive,,
COCC(=O)N(c1c(C)cccc1C)C(C)C(=O)OC (stereo not drawn),inactive,inactive,inactive,inactive,inactive,inactive,inactive,,inactive,inactive,inactive,inactive,inactive,inactive,inactive,,inactive,inactive,inactive
CCCCCCCCn1cc[n+](C)c1,,inactive,inactive,inactive,,inactive,inactive,inactive,,inactive,inactive,inactive,inactive,inactive,inactive,,,,
O=[N+]([O-])c1ccccc1O,,inactive,inactive,inactive,inactive,inactive,inactive,,inactive,inactive,inactive,inactive,inactive,,,,,,
CCCC[N+]1(C)CCCCC1,,,inactive,inactive,inactive,inactive,inactive,,inactive,inactive,inactive,inactive,inactive,inactive,inactive,inactive,,,
N#CS,,inactive,inactive,inactive,inactive,inactive,inactive,,,inactive,inactive,inactive,inactive,inactive,inactive,,,,
COP(=O)(OC)OC=C(Cl)Cl,inactive,,inactive,inactive,inactive,inactive,inactive,,inactive,,inactive,inactive,inactive,,,,,,
CC[N+]1(C)CCCC1,,inactive,inactive,inactive,inactive,inactive,inactive,,inactive,,inactive,inactive,inactive,,,,,,
CN(C)[C@@H]1C(=O)C(C(N)=O)=C(O)[C@@]2(O)C(=O)C3=C(O)c4c(O)cccc4[C@@](C)(O)[C@H]3[C@H](O)[C@@H]12,,,inactive,inactive,inactive,inactive,inactive,,,inactive,inactive,inactive,inactive,,,inactive,,,
O=C(O)C(Cl)(Cl)Cl,inactive,,inactive,inactive,inactive,inactive,inactive,,inactive,inactive,inactive,inactive,inactive,inactive,inactive,inactive,inactive,,
CCCC[N+]1(C)CCCC1,,inactive,inactive,inactive,inactive,inactive,inactive,,inactive,,inactive,inactive,inactive,,,,,,
CCCCCC[n+]1ccccc1,,,inactive,inactive,inactive,inactive,inactive,,inactive,inactive,inactive,55.5 µM (active) and 49.3 µM (active) and inactive,inactive,,,,,,
